PubChem BioAssay (NCI)
The panel holds about 79,000 compounds, 15% with a hit somewhere; the sample as a whole holds those more often. Calls of active or inactive are those of the source. Cut-off read from the data, not from the text of the source: active = growth inhibition above about 70%; inactive = the rest.

Experiment: NCI Yeast Anticancer Drug Screen. Data for the rad52 strain (AID 147);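 note: 0% = growth of vehicle-treated control cultures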
Conditions: S. cerevisiae rad52 mutant growth inhibition, active compounds read high
Experimental: Growth inhibition of yeast strains with defined genetic alterations is measured as a screen for potential anti-cancer activity. Selected strains with alterations in DNA damage repair or cell cycle control were exposed to compounds and growth inhibition was measured relative to vehicle treated controls. The strain used in this assay is rad52

Measured: growth inhibition

O=C(NC(Nc1ccc(F)c(Cl)c1)(C(F)(F)F)C(F)(F)F)C(C(F)(F)F)C(F)(F)F
active: at 11.0 µM 70% | at 33.0 µM 93% | at 100.0 µM 97%
inactive: at 1.2 µM -2% | at 3.7 µM 12%

CC(C)OC(=O)Oc1ccccc1OC(=O)OC(C)C
inactive: at 1.2 µM -3% | at 3.7 µM -3% | at 11.0 µM 1% | at 33.0 µM 2% | at 100.0 µM -3%

O=C1C=CC(=C(c2ccccc2)c2ccccc2)c2ccccc21
inactive: at 1.2 µM 6% | at 3.7 µM 3% | at 11.0 µM -4% | at 33.0 µM 4% | at 100.0 µM 0%

CCN(CC)CC(O)c1ccc2ccc3ccccc3c2c1 (stereo not given)
inactive: at 1.2 µM 3% | at 3.7 µM 7% | at 11.0 µM 14% | at 33.0 µM 14% | at 100.0 µM 46%

CCC#CCCCOC(=O)c1cc([N+](=O)[O-])cc([N+](=O)[O-])c1
active: at 33.0 µM 81% | at 100.0 µM 98%
inactive: at 1.2 µM -3% | at 3.7 µM -4% | at 11.0 µM 2%

Cc1ccc(S(=O)(=O)NC(=O)NC2=NC(C)(C)N(c3ccc(Cl)c(Cl)c3)C(N)=N2)cc1
inactive: at 1.2 µM -2% | at 3.7 µM -2% | at 11.0 µM -1% | at 33.0 µM -3% | at 100.0 µM -3%

O=C(NCCCCNCCCNC(=O)c1cc(-c2ccccc2)nc2ccccc12)c1cc(-c2ccccc2)nc2ccccc12
inactive: at 1.2 µM -1% | at 3.7 µM -1% | at 11.0 µM -3% | at 33.0 µM 40%
active: at 100.0 µM 92%

[O-][n+]1c2ccc(O)cc2nc2ccc(Cl)cc21
active: at 33.0 µM 75% | at 100.0 µM 75%
inactive: at 1.2 µM 5% | at 3.7 µM 19% | at 11.0 µM 45%
